PubChem BioAssay AID624172 (National Center for Advancing Translational Sciences (NCATS), 2012)
The whole screen tested about 380,000 compounds, of which about 25 (0.007%) were called active. Calls come from the whole dose curve; as a rule, active = well fitted activation curve with a large enough effect; inconclusive = small, poorly fitted or top-dose-only effect; inactive = no such curve, though single readings can be large or run the other way. A selection follows.

These compounds were tested against Glucagon-like peptide 1 receptor (Homo sapiens) (UniProt P43220) (assay: qHTS of GLP-1 Receptor Agonists). Conditions: HEK293 GLP-1R CRE-luciferase, luminescence, 4-6 h, cells express a hypersensitive GLP-1R form; series mostly up to 45.6 µM; activation: at the top concentration.
Chain of Glucagon-like peptide 1 receptor (Homo sapiens) (P43220 whole entry, looked up): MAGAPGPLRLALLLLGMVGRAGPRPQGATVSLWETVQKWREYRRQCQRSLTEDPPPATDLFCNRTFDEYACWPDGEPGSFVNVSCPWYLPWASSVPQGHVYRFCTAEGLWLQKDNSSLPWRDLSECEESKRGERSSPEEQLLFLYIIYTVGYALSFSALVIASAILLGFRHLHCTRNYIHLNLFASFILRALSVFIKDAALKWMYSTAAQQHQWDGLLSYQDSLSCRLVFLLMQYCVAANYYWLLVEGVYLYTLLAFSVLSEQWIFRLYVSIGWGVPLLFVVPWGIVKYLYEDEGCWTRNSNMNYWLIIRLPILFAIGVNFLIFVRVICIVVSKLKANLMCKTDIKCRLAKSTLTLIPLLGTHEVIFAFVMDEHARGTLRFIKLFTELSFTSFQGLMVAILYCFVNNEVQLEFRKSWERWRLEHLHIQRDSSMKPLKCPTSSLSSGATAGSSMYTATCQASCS
From the text: The overall goal of this project was to develop a novel assay for discovering small molecule ligands for class B1 G protein-coupled receptors (GPCRs). Very few agonists (or inverse agonists) with generally weak activity for this entire group of physiologically important receptors are known to date. To establish proof-of-principle that this critical bottleneck can be overcome with a suitable screening approach, our studies focused on the class B1 receptor for glucagon-like peptide-1 (GLP-1R), a potential therapeutic target for diabetes and neurodegenerative disease.
The assay was developed in a "mix and measure" format using a cell-based functional readout. Toward this goal, stably transfected HEK293 cell clones were established that co-express (i) a cAMP-responsive luciferase reporter gene, and (ii) GLP-1Rs that upon ligand interaction either stimulate (agonists) or inhibit (inverse agonists) luciferase activity. In different cell lines to be used for screening, expressed GLP-1Rs are specifically optimized for high sensitivity detection of either weak agonists (hypersensitive receptor) or inverse agonists (constitutively active receptor mutant). In addition, control cell lines were developed that express either the cAMP-responsive reporter gene without recombinant GLP-1Rs (enabling initial exclusion of GLP-1R independent effects of candidate probes), or the reporter gene together with wild type GLP-1Rs (for confirmation of probe activity at this receptor), or the reporter gene in combination with the constitutively active orphan receptor GPR119 (enabling initial exclusion of GLP-1R independent inhibitory effects of candidate inverse agonists).
To that end, this assay was optimized for 1536-well format and screened against the MLSMR.
NIH Molecular Libraries Probe Production Network [MLPCN]
NIH Chemical Genomics Center [NCGC]
PI Name: Martin Beinborn, Tufts Medical Center
In a white solid 1536-well plate, 6 uL of cells are dispensed in DMEM without phenol red, 10% Nu serum, and 1% pen-strep medium. The plates are then incubated for 12 hours at 37 deg C at 5% CO2 before 23 nL of compounds are added. After a 4-6 hr incubation at37 deg C and 5% CO2, 3 uL of detection reagent are added and after a 12 min incubation at RT, a luminescent read is obtained on the ViewLux.
Note: % of control where 0% means no effect.

activation, inactive:
O=C1c2c(O)cccc2[C@@H]([C@@H]2O[C@H](CO)[C@@H](O)[C@H](O)[C@H]2O)c2cc(CO)cc(O)c21 0.834%
CCOCCCNC(=O)c1cn(CC)c2ccc(S(=O)(=O)N3CCc4ccccc4C3)cc2c1=O 1.02%
CC(=O)N1CCc2cc(Br)cc(S(=O)(=O)CCC(=O)NCCc3ccc(Cl)cc3)c21 0.617%
COc1ccc(Nc2ncc(C(=O)Nc3cc(C)ccc3OC)c3ccccc23)cc1 0.74%
COc1cc2nc(SCC(=O)Nc3ccccc3F)n3nc(-c4ccccc4)nc3c2cc1OC -0.682%
CCN(CC)c1ccc(C2C(C(N)=O)=C(C)Nc3nc(SCc4ccccc4)nn32)cc1 (stereo not given) 2.01%
CCCCCn1c(=O)[nH]c2cc(C(=O)Nc3ccc(F)cc3)ccc2c1=O 0.528%
CC[C@]1(C)CC(=O)NC1=O -4.13%
COc1cc(OC)c(NC(=O)c2c3c(nn2C)-c2ccccc2SC3)cc1Cl 0.142%
COc1ccc(-c2cc(C(F)(F)F)nc(SCC(=O)N(C)Cc3ccccc3)n2)cc1OC 4%
CC1(C)O[C@@H]2C[C@@H]3[C@H]4C[C@@H](F)C5=CC(=O)C=C[C@]5(C)[C@@]4(F)[C@@H](O)C[C@]3(C)[C@]2(C(=O)CO)O1 -0.578%
Cc1ccc(C)c(N2C(=O)N(Cc3c(F)cccc3Cl)c3ccccc3S2(=O)=O)c1 0.891%
COc1cccc(CNC(=O)C(NS(=O)(=O)c2ccc3nc(C)sc3c2)C(C)C)c1 (stereo not given) -4.28%
Cc1cc2c(cc1S(=O)(=O)CCC(=O)Nc1ccc(OC(F)(F)F)cc1)OCC(=O)N2 18.1%
NC(=O)C(=O)N/N=C/c1ccc([N+](=O)[O-])o1 -3.04%
Cc1ccc(-c2ncc(Cl)cc2-c2ccc(S(C)(=O)=O)cc2)cn1 0.0129%
Cc1nnc(C(=O)NC(C)(C)c2nc(C(=O)NCc3ccc(F)cc3)c(O)c(=O)n2C)o1 12.6%
CC[C@]1([C@H]2O[C@@H]([C@@H]3O[C@](O)(CO)[C@@H](C)C[C@H]3C)C[C@H]2C)CC[C@@H]([C@]2(C)CC[C@@]3(C[C@@H](O)[C@@H](C)[C@@H]([C@H](C)[C@H](OC)[C@H](C)C(=O)O)O3)O2)O1 -2.14%
COc1ccc(NC(=O)C2CCCN(S(=O)(=O)c3c(C)[nH]c(=O)[nH]c3=O)C2)c(OC)c1 (stereo not given) -0.467%
Cc1cccc(C)c1NC(=O)NC1=CCCN1C 4.03%
CCCN(C(=O)Cn1cc(S(=O)(=O)N2CCN(c3ccccc3F)CC2)c2ccccc2c1=O)c1cccc(C)c1 -0.739%
C[C@@H]1C[C@H]2[C@@H]3C[C@H](F)C4=CC(=O)C=C[C@@]4(C)[C@]3(F)[C@H](O)C[C@]2(C)[C@@]1(O)C(=O)CO -0.723% [at 19.8 µM]
CCCC(=O)O[C@]1(C(=O)COC(=O)CC)CC[C@@H]2[C@@H]3CCC4=CC(=O)CC[C@]4(C)[C@H]3[C@@H](O)C[C@@]21C -1.61%
CC(=O)CC(c1ccccc1)C1C(=O)Oc2ccccc2C1=O (stereo not given) -4.85%
COc1cc2c(cc1OC)[C@@H](Cc1cc(OC)c(OC)c(OC)c1)[N+](C)(CCCOC(=O)CC/C=C/CCC(=O)OCCC[N+]1(C)CCc3cc(OC)c(OC)cc3[C@H]1Cc1cc(OC)c(OC)c(OC)c1)CC2 (stereo not given in full) -0.798%
Cc1cc(OCC(=O)NCC2(N(C)C)CCCCC2)cc(C)c1Cl -2.17%
CC(=O)c1ccc(NC(=O)C2CCN(S(=O)(=O)c3c(C)noc3/C=C/c3ccc(C)cc3)CC2)cc1 -2.34%
COc1ccc(NC(=O)c2cnc(Nc3ccc(C)c(Cl)c3)c3ccccc23)cc1OC -1.26%
O=C(NCc1ccccc1)C1CCN(S(=O)(=O)c2ccc3[nH]c(=O)ccc3c2)CC1 1.16%
CC1=Nc2cc(C(=O)N3CCC(C)CC3)ccc2Sc2ccc(Cl)cc21 0.558%
Cc1cn([C@H]2CC(F)[C@@H](CO)O2)c(=O)[nH]c1=O (stereo not given in full) 7%
Cc1cccc(-n2c(=O)c3c(c4cc(C)ccc4n3C)n(CC(=O)Nc3ccccc3Cl)c2=O)c1 0.522%
O=C(O)CCCCC(=O)O -6.16%
Cc1ccc(CCNC(=O)Cn2c(-c3cccs3)cc3cc(F)ccc32)cc1 -0.201%
CC(C)(O)c1ccccc1CC[C@H](SCC1(CC(=O)O)CC1)c1cccc(/C=C/c2ccc3ccc(Cl)cc3n2)c1 5.38%
CO/N=C(\C(=O)N[C@@H]1C(=O)N2C(C(=O)O)=C(Cn3nnc(C)n3)CS[C@H]12)c1csc(N)n1 -4.78%
COc1ccc(CCNC(=O)CCCCn2c(=O)c3ccccc3n(Cc3ccccc3C)c2=O)cc1OC 12.4%
CCOc1ccc(CNCCSc2nnnn2C)cc1 -0.857%
CC(O)COc1ccccc1 (stereo not given) -2.13%
Cc1ccc(C(=O)Nc2ccc(OCc3cc(=O)n4c5c(sc4n3)CCCC5)cc2)cc1 -0.745%
COc1cc([C@@H]2c3cc4c(cc3[C@@H](O[C@@H]3O[C@@H]5CO[C@@H](C)O[C@H]5[C@H](O)[C@H]3O)[C@H]3COC(=O)[C@H]23)OCO4)cc(OC)c1OP(=O)(O)O -0.904%
Cn1c(=O)c2c(nc(NCCc3ccccc3)n2Cc2ccccc2Br)n(C)c1=O 1.23%
COc1ccccc1-c1ccnc2[nH]n(-c3ccccc3)c(=O)c12 0.335%
CN(C)CCCn1c(-c2ccc(Cl)cc2)csc1=Nc1ccccc1 15.8%
COc1cc(C[C@H]2NCCc3cc(O)c(O)cc32)cc(OC)c1OC 25.4%
O=C(Nc1cccc2cccnc12)c1cccc2c(Br)cccc12 0.0139%
COc1ccc(CCNC(=O)CCc2c(C)nc3c(c(C)nn3-c3ccc(C)c(C)c3)c2C)c(OC)c1OC -0.6%
CCn1cc(C(=O)OCC(=O)Nc2cc(C)cc(C)c2)c(=O)c2ccc(C)nc21 -2.48%
CN(CC(=O)Nc1ccccc1F)S(=O)(=O)c1ccc2c(c1)c(=O)n(C)c(=O)n2C -1.36%
Cc1c(O)cc2c(c1C)O[C@](C)(CCC[C@H](C)CCC[C@H](C)CCCC(C)C)CC2 7.18%
COc1ccc(C2(C#N)CCC(C(=O)O)CC2)cc1OC1CCCC1 (stereo not given) -2.56%
Cc1ccc(NC(=O)c2oc3ccccc3c2NC(=O)Cc2cccs2)cc1 0.593%
NNc1nnc(NN)c2ccccc12 12.5%
O=C(C1CCCN(S(=O)(=O)c2cccc3nonc23)C1)N1CCN(c2ccccc2F)CC1 (stereo not given) -1.48%
COc1cccc(NC(=O)N(Cc2cn(C)c3ccccc23)C2CCCCCC2)c1 -6.68%
COc1ccc2[nH]c3c(c2c1)CCN(C(=O)CCC1CCCC1)C3c1ccc(F)cc1 (stereo not given) 0.944%
Nc1ccccc1N 1.01% [at 96 µM]
NNc1nnc(Cc2ccncc2)c2ccccc12 -3.34%
CC(=O)OCC(=O)[C@@]1(O)CC[C@@H]2[C@H]3CCC4=CC(=O)C=C[C@]4(C)[C@]3(F)[C@@H](O)C[C@@]21C -1.89% [at 19.8 µM]
CCC(CC)C(=O)N1CCc2cc(OC)c(OC)cc2C1COc1ccc(F)cc1 (stereo not given) 18.6%
CCC[C@H]1C(=O)N2C(N(C)C)=Nc3ccc(C)cc3N2C1=O 2.77% [at 19.8 µM]
C=C1C(=CC=C2CCC[C@@]3(C)[C@@H]2CC[C@H]3[C@H](C)CCCC(C)C)C[C@@H](O)C[C@@H]1O 7.68%
O=C1C(c2[nH]c3ccccc3c2O)=Nc2ccccc21 17.2%
CC(=O)OC[C@H]1O[C@@H](O[C@H]2[C@H](O)[C@@H](OC(=O)c3ccccc3C(=O)O)[C@H](O)O[C@@H]2COC(C)=O)[C@H](O)[C@@H](OC(=O)c2ccccc2C(=O)O)[C@@H]1O 5.47%
COc1ccc(CNC(=O)c2cc3cccc(OC)c3oc2=O)cc1 -5.88%
O=C(C1CC1)N1CCc2cc(Br)cc(S(=O)(=O)N3CCN(c4ccccc4F)CC3)c21 0.0455%
O=C(O)CCC(=O)O -1.33%
COc1ccc(OC)c([C@H](O)CNC(=O)CN)c1 1.93% [at 19.8 µM]
O=C(NC1CCCCC1)c1ccc2c(c1)N(Cc1ccc(Cl)cc1)C(=O)c1ccccc1S2=O (stereo not given) -3.48%
Cc1ccc(C)c(CN2C(=O)c3ccccc3S(=O)c3ccc(C(=O)N4CCOCC4)cc32)c1 (stereo not given) -0.515%
COc1ccc(S(=O)(=O)NCCSc2nnnn2-c2ccccc2)cc1 0.741%
CC(=O)OC1C([N+]2(C)CCCCC2)C[C@H]2C3CC[C@H]4C[C@H](OC(C)=O)C([N+]5(C)CCCCC5)CC4(C)C3CCC12C (stereo not given in full) -1.14%
CCOC(=O)Cc1cccc(-c2cc(CCCCCCc3ccc(O[C@H]4O[C@H](COC(C)=O)[C@@H](OC(C)=O)[C@H](OC(C)=O)[C@@H]4OC(C)=O)c(-c4cccc(CC(=O)OCC)c4)c3)ccc2O[C@H]2O[C@H](COC(C)=O)[C@@H](OC(C)=O)[C@H](OC(C)=O)[C@@H]2OC(C)=O)c1 2.49%
O=C(CCn1c(=O)c2ccccc2n(Cc2ccc(Cl)cc2)c1=O)NCc1ccc2c(c1)OCO2 -0.608%
COc1ccc(-c2nc3ccccc3s2)cc1NC(=O)COc1ccccc1C 5.28%
CSc1ccc(C2C(C(=O)Nc3ccccc3)=C(C)Nc3nc4ccccc4n32)cc1 (stereo not given) 5.83%
O=C(O)[C@@H](S)[C@H](S)C(=O)O -4.55%
CCC(C)C1OC2(C=CC1C)CC1CC(C/C=C(/C)C(OC3CC(OC)C(OC4CC(OC)C(NC(C)=O)C(C)O4)C(C)O3)C(C)/C=C\C=C3\COC4C(O)C(C)=CC(C(=O)O1)C34O)O2 (stereo not given) -1.5%
CCc1nc2onc(C)c2c(=O)n1CC(=O)O -2.43%
CC1=C(C(=O)OCC2CCCCC2)C(c2c(F)cccc2Cl)CC(=O)N1 (stereo not given) 0.542%
CCCCCn1c(CCNC(=O)c2ccc(F)cc2)nc2ccccc21 -6.1%
O=c1cc2nc(-c3ccccc3)nc(SCCOc3ccc(Cl)cc3)n2[nH]1 0.394%
C[C@H]1C[C@H]2[C@@H]3CCC4=CC(=O)C=C[C@]4(C)[C@@H]3C(=O)C[C@]2(C)[C@@]1(O)C(=O)CO 8.98%
COc1cc2c(cc1OC)CC(=O)N(CCCN(C)C[C@H]1Cc3cc(OC)c(OC)cc31)CC2 -1.07%

outcome, inactive:
CC1(C)OC[C@@H](COC(=O)CCc2ccc(OC[C@@H](O)CNCCNC(=O)N3CCOCC3)cc2)O1
